The results in this text go back to PubChem BioAssay.

Assay [1] can be described thus: viability loss in pontine glioma line – cell-based, SU-DIPG-XVII, MIPE5.0, CellTiter-Glo, qHTS, dose response (AID 1347060; cut-off not given, nearly all actives have AC50 up to about 26 µM;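 for AC50: cells exposed to compound for 48 hours before viability readout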). Conditions: CellTiter-Glo ATP luminescence.
A short description of assay [2]: viability loss in pontine glioma line – cell-based, SU-DIPG-XIII, MIPE5.0, CellTiter-Glo, qHTS, dose response (AID 1347064; cut-off not given, nearly all actives have AC50 up to about 23 µM;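 for AC50: cells exposed to compound for 48 hours before the viability read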). Particulars: CellTiter-Glo ATP luminescence.
Assay [3] in a line: viability loss in pontine glioma line – cell-based, SU-DIPG-XXV, MIPE5.0, CellTiter-Glo, qHTS, dose response (AID 1347065; cut-off not given, nearly all actives have AC50 up to about 26 µM;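 note: cells exposed to compound for 48 hours before ATP readout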). Conditions: CellTiter-Glo ATP luminescence. A general note: In ATP-based viability assays light output follows the ATP content of the culture.
The nature of assay [4]: JHH-DIPG-1 glioma cell viability, MIPE5.0 library, CellTiter-Glo luminescence, qHTS (AID 1347067; cut-off not given, nearly all actives have AC50 up to about 26 µM;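 note: cells exposed to compound for 48 hours before readout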). Conditions: JHH-DIPG-1 glioma viability, CellTiter-Glo ATP luminescence.
Assay [5] can be described thus: growth inhibition of DIPG cells – cell-based, MIPE5.0 library, qHTS (AID 1347068; cut-off not given, nearly all actives have IC50 up to about 30 µM;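 for IC50: cells exposed to compound for 48 hours before viability readout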). Particulars: SU-DIPG-XXV viability. On the technique in general: Quantitative high-throughput screening tests each substance at several concentrations.
A short description of assay [6]: drug combination growth inhibition, ovarian cancer – cell-based, oncology-focused library, rucaparib conditional, profiling panel (AID 1508598). Conditions: patient-derived ovarian cancer cells, CellTiter-Glo viability, 144 h, stronger effect = lower value.
Assay [7] in a line: viability loss with induced miR-34 in A549 – imaging, A549 dox-inducible miR-34, nuclei and caspase counts, primary screen (AID 1347080;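 active = compounds whose cell count with miR-34 switched on is under 0.7 times the count with it off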). Conditions: A549 miR-34 inducible, Hoechst nuclei count, 48 h.
A short description of assay [8]: MELAS cybrid and Rieske KO viability enhancers – cell-based, MELAS cybrids, Rieske KO mouse fibroblasts, CellTiter-Glo, primary screen (AID 1508586;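 active = mean z-score across replicates of 1.96 or higher in either the MELAS or the Rieske mutant cell line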;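 note: z relative to plate mean and SD of compound and empty wells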). Conditions: low glucose.
Where [9] appears, read: at 0.000305 µM, OCI-C5x cells, with rucaparib 10 µM, 100% = cells with rucaparib alone.
[10] abbreviates: at 0.000305 µM, OCI-C5x cells, without rucaparib.
The mark [11] stands for this setting: at 0.000305 µM, OCI-P5x cells, with rucaparib 20 µM, 100% = cells with rucaparib alone.
[12] abbreviates: at 0.000305 µM, OCI-P5x cells, without rucaparib.
The mark [13] stands for this setting: at 0.00122 µM, OCI-C5x cells, with rucaparib 10 µM, 100% = cells with rucaparib alone.
The mark [14] stands for this setting: at 0.00122 µM, OCI-C5x cells, without rucaparib.
Setting [15] is: at 0.00122 µM, OCI-P5x cells, with rucaparib 20 µM, 100% = cells with rucaparib alone.
[16] abbreviates: at 0.00122 µM, OCI-P5x cells, without rucaparib.
Setting [17] is: at 0.00488 µM, OCI-C5x cells, with rucaparib 10 µM, 100% = cells with rucaparib alone.
Where [18] appears, read: at 0.00488 µM, OCI-C5x cells, without rucaparib.
Where [19] appears, read: at 0.00488 µM, OCI-P5x cells, with rucaparib 20 µM, 100% = cells with rucaparib alone.
The mark [20] stands for this setting: at 0.00488 µM, OCI-P5x cells, without rucaparib.
Setting [21] is: at 0.0195 µM, OCI-C5x cells, with rucaparib 10 µM, 100% = cells with rucaparib alone.
[22] abbreviates: at 0.0195 µM, OCI-C5x cells, without rucaparib.
Where [23] appears, read: at 0.0195 µM, OCI-P5x cells, with rucaparib 20 µM, 100% = cells with rucaparib alone.
Where [24] appears, read: at 0.0195 µM, OCI-P5x cells, without rucaparib.
Where [25] appears, read: at 0.0781 µM, OCI-C5x cells, with rucaparib 10 µM, 100% = cells with rucaparib alone.
The mark [26] stands for this setting: at 0.0781 µM, OCI-C5x cells, without rucaparib.
[27] abbreviates: at 0.0781 µM, OCI-P5x cells, with rucaparib 20 µM, 100% = cells with rucaparib alone.
Setting [28] is: at 0.0781 µM, OCI-P5x cells, without rucaparib.
The mark [29] stands for this setting: at 0.313 µM, OCI-C5x cells, with rucaparib 10 µM, 100% = cells with rucaparib alone.
The mark [30] stands for this setting: at 0.313 µM, OCI-C5x cells, without rucaparib.
The mark [31] stands for this setting: at 0.313 µM, OCI-P5x cells, with rucaparib 20 µM, 100% = cells with rucaparib alone.
Where [32] appears, read: at 0.313 µM, OCI-P5x cells, without rucaparib.
Where [33] appears, read: at 1.25 µM, OCI-C5x cells, with rucaparib 10 µM, 100% = cells with rucaparib alone.
[34] abbreviates: at 1.25 µM, OCI-C5x cells, without rucaparib.
The mark [35] stands for this setting: at 1.25 µM, OCI-P5x cells, with rucaparib 20 µM, 100% = cells with rucaparib alone.
[36] abbreviates: at 1.25 µM, OCI-P5x cells, without rucaparib.
Where [37] appears, read: at 5 µM, OCI-C5x cells, with rucaparib 10 µM, 100% = cells with rucaparib alone.
Where [38] appears, read: at 5 µM, OCI-C5x cells, without rucaparib.
[39] abbreviates: at 5 µM, OCI-P5x cells, with rucaparib 20 µM, 100% = cells with rucaparib alone.
The mark [40] stands for this setting: at 5 µM, OCI-P5x cells, without rucaparib.
The mark [41] stands for this setting: stronger effect = lower value, cell number ratio, induced over uninduced.
Setting [42] is: measured here: relative caspase fold change +Dox/-Dox.
Where [43] appears, read: measured here: total cells with miR-34 induction, stronger effect = lower value.
Where [44] appears, read: measured here: total cells without miR-34 induction.
The mark [45] stands for this setting: MELAS cybrid survival, CellTiter-Glo 48 h, stronger effect = higher value.
[46] abbreviates: Rieske KO mouse fibroblast survival, CellTiter-Glo 72 h.

Inconclusive results are not listed. Active and inactive are the calls of the source.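 Rule for the calls, unless noted: active = normalized viability below 100% at a tested concentration; inactive = the rest.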

Consider `C#CC[C@H](c1nc2cc(Cl)ccc2c(=O)n1Nc1ccccc1)N(CCCN)C(=O)c1cccc(Cl)c1F`, for which the concentration at half-maximal activity (AC50) (commonly the concentration at which the activity in the assay is half-maximal) in assay [1] is 417 nM (active); in assay [2], 4680 nM (active); in assay [3], 372 nM (active); in assay [4] it was 742 nM (active). Besides, the IC50 (commonly the point on the concentration scale where inhibition reaches its midpoint) in assay [5] is 417 nM (active). Moreover, the viability (in general, a read-out of living cells in per cent, often relative to untreated cells) was 125% (inactive) in assay [6] (setting [9]); 105% (inactive) in assay [6] (setting [10]); 109% (inactive) in assay [6] (setting [11]); 94.3% (active) in assay [6] (setting [12]); 130% (inactive) in assay [6] (setting [13]); 102% (inactive) in assay [6] (setting [14]). The viability in assay [6] (setting [15]) is 109% (inactive); in assay [6] (setting [16]) it was 97.9% (active); in assay [6] (setting [17]), 115% (inactive); in assay [6] (setting [18]), 109% (inactive); in assay [6] (setting [19]) it was 107% (inactive); in assay [6] (setting [20]) it was 92.1% (active). Besides, the viability in assay [6] (setting [21]) was 125% (inactive); in assay [6] (setting [22]), 112% (inactive); in assay [6] (setting [23]) it was 96.2% (active); in assay [6] (setting [24]) it was 90.6% (active); in assay [6] (setting [25]), 67.5% (active); in assay [6] (setting [26]), 57.4% (active). Further, the viability is 91.9% (active) in assay [6] (setting [27]); 49.8% (active) in assay [6] (setting [28]); 57% (active) in assay [6] (setting [29]); 55% (active) in assay [6] (setting [30]); 59.6% (active) in assay [6] (setting [31]); 17.5% (active) in assay [6] (setting [32]). For the same compound, the viability is 56.2% (active) in assay [6] (setting [33]); 46.9% (active) in assay [6] (setting [34]); 54.9% (active) in assay [6] (setting [35]); 15.7% (active) in assay [6] (setting [36]); 1.31% (active) in assay [6] (setting [37]); 3.55% (active) in assay [6] (setting [38]). In addition, the viability in assay [6] (setting [39]) is 0.597% (active); in assay [6] (setting [40]), 1.54% (active).
With `O=C(NCC(=O)N1CCCC1)Nc1ccc2cnccc2c1`, the call in assay [1], in assay [2], in assay [3], in assay [4] and in assay [5] was inactive.
As to `COc1cc(N2CCC(N)CC2)ccc1Nc1ncc(Cl)c(-c2c[nH]c3ccccc23)n1`, the AC50 is 525 nM (active) in assay [1], 263 nM (active) in assay [2], 209 nM (active) in assay [3] and 525 nM (active) in assay [4]. In addition, the IC50 in assay [5] was 742 nM (active). Moreover, the fold change in assay [7] (setting [41]) is 0.915 (inactive); in assay [7] (setting [42]), 0.405. In addition, the cell count in assay [7] (setting [43]) came out at 1920; in assay [7] (setting [44]) it was 2100. The z-score in assay [8] (setting [45]) was 0.226 (inactive); in assay [8] (setting [46]) it was -0.504.
As to `C=CC(=O)Nc1cccc(Nc2nc(Nc3ccc(NC4CN(CCF)C4)cc3OC)ncc2C(F)(F)F)c1`, the AC50 in assay [1] is 1480 nM (active); in assay [2], 2350 nM (active); in assay [3], 1320 nM (active); in assay [4], 2630 nM (active). Also, the concentration for half-maximal inhibition (IC50) in assay [5] was 833 nM (active). Also, the fold change in assay [7] (setting [41]) is 0.964 (inactive); in assay [7] (setting [42]), 0.345. The cell count in assay [7] (setting [43]) came to 1930; in assay [7] (setting [44]) it was 2000. For the same compound, the results for the z-score in assay [8] (setting [45]) and in assay [8] (setting [46]) were 0.32 (inactive) and 1.6, respectively. In addition, the viability was 115% (inactive) in assay [6] (setting [9]); 107% (inactive) in assay [6] (setting [10]); 98.4% (active) in assay [6] (setting [11]); 92.9% (active) in assay [6] (setting [12]); 122% (inactive) in assay [6] (setting [13]); 120% (inactive) in assay [6] (setting [14]). Further, the viability in assay [6] (setting [15]) is 99.4% (active); in assay [6] (setting [16]) it was 89.9% (active); in assay [6] (setting [17]), 123% (inactive); in assay [6] (setting [18]), 114% (inactive); in assay [6] (setting [19]) it was 96.9% (active); in assay [6] (setting [20]) it was 94.8% (active). Moreover, the viability is 118% (inactive) in assay [6] (setting [21]); 108% (inactive) in assay [6] (setting [22]); 98.4% (active) in assay [6] (setting [23]); 103% (inactive) in assay [6] (setting [24]); 102% (inactive) in assay [6] (setting [25]); 115% (inactive) in assay [6] (setting [26]). Moreover, the viability was 103% (inactive) in assay [6] (setting [27]); 98.1% (active) in assay [6] (setting [28]); 132% (inactive) in assay [6] (setting [29]); 127% (inactive) in assay [6] (setting [30]); 106% (inactive) in assay [6] (setting [31]); 104% (inactive) in assay [6] (setting [32]). Besides, the viability in assay [6] (setting [33]) was 119% (inactive); in assay [6] (setting [34]) it was 126% (inactive); in assay [6] (setting [35]), 83.8% (active); in assay [6] (setting [36]) it was 83.2% (active); in assay [6] (setting [37]), 19.5% (active); in assay [6] (setting [38]), 94.4% (active). In addition, the viability is 13.3% (active) in assay [6] (setting [39]) and 20% (active) in assay [6] (setting [40]).
